Measurements taken from article PMC5540273 (PLoS ONE, 2017).

Experiments:
Conditions in all cases: concentration: 1 μM, replicates: in singlicate; n = 1
[1] = tested on: BTK
[2] = tested on: BUB1
[3] = tested on: CAMK1B
[4] = tested on: CAMK1D
[5] = tested on: CAMK1G
[6] = tested on: CAMK1
[7] = tested on: CAMK2A
[8] = tested on: CAMK2B
[9] = tested on: CAMK2D
[10] = tested on: CAMK2G
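Note: KINOMEscan kinase panel screen.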

Compound	%Inh [1] [%]	%Inh [2] [%]	%Inh [3] [%]	%Inh [4] [%]	%Inh [5] [%]	%Inh [6] [%]	%Inh [7] [%]	%Inh [8] [%]	%Inh [9] [%]	%Inh [10] [%]
Cc1ccc(NC(=O)c2ccc(Cl)cc2)cc1-c1ccc(C(=O)Nc2ccncc2)cc1 [GSK1398467]	0	47	4	0	9	4	100	86	10	12
COc1cccc(C2=C(Nc3cc(Cl)c(O)c(Cl)c3)C(=O)NC2=O)c1 [SB-390767]	0	2	0	16	0	4	0	0	0	0
COc1ccc(-c2coc3ccc(-c4nnc(C)o4)cc23)cc1	0	0	0	13	5	0	0	0	5	0
CS(=O)(=O)CCNCc1nc(-c2ccc3ncnc(Nc4ccc(OCc5ccccc5)c(Cl)c4)c3c2)cs1.Cl [GW582764]	35	62	4	3	0	9	0	0	1	18
Cc1ccc(-c2nc(Nc3ccncc3)c3ccccc3n2)s1 [GSK189015]	0	34	27	12	2	15	0	0	12	24
CC(=O)c1c(C)c2cnc(Nc3ccn(C)n3)nc2n(C2CCCC2)c1=O	0	2	8	0	1	0	0	0	13	9
Cc1ccc(NC(=O)Nc2ccc(Cl)c(C(F)(F)F)c2)cc1-c1ccc(C(=O)Nc2ccncc2)cc1 [GSK1398470]	0	9	2	15	12	17	0	4	13	25
COc1ccc(Nc2nccc(N3CCC(NC(=O)c4cc5ccccc5s4)C3)n2)cc1 (centres unmarked) [GSK1379738]	0	49	0	5	67	17	0	0	59	11
Nc1nccc(-c2c(-c3ccc(F)cc3)ncn2C2CCN(Cc3ccccc3)CC2)n1 [SB-219980]	0	38	56	0	0	12	0	0	0	0
CSc1ccc(-c2nc3n(c2-c2ccncc2)CCC3)cc1 [SKF-105561]	0	90	0	15	0	0	0	0	0	0
O=C1NC(=O)C(c2ccc(Cl)cc2)=C1Nc1ccc(O)cc1 [SB-340867]	0	0	0	99.8	0	100	0	0	0	6
COC(=O)C(NC(=O)NC1CCN(c2ccnc(Nc3ccc(F)cc3)n2)C1)c1ccccc1 (centres unmarked) [GSK1379712]	18	37	35	5	0	9	0	0	11	19
O=C(Nc1n[nH]c2nc(-c3cccs3)c(Br)cc12)C1CC1 [SB-735297]	0	0	0	0	0	0	100	100	10	11
Cc1cnc(N)c(/C=C/c2cncc(C(=O)NCCc3ccc(Cl)cc3Cl)c2)c1.Cl [GSK190937]	1	9	0	10	7	12	0	0	6	27
COc1ccc(Nc2nccc(N3CCC(NC(=O)C(C)c4ccc(Cl)cc4)C3)n2)cc1 (centres unmarked) [GSK1379735]	0	17	5	14	0	9	14	25	1	15
Cc1c(Cn2c3ccccc3n3c(=O)cc(N4CCOCC4)nc23)cccc1C(F)(F)F [GSK2306394]	0	3	13	20	0	5	0	0	9	7
Cn1cnc2c(N)ncnc21 [SKF-97623]	0	22	41	0	0	0	0	0	0	0
